The results in this text go back to PubChem BioAssay (Tox21).

Test [1] in a line: qHTS assay to identify small molecule antagonists of the thyroid receptor (TR) signaling pathway - cell viability counter screen (AID 743064). Note: nearly all actives have a fitted effect of over 50% in size. Note: potency is the fitted concentration of half-maximal effect. The procedure, abridged: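 Plate GH3.TRE-Luc cells; incubate 4 h at 37 °C; add compound, then T3 to 1 nM final; incubate 23.5 h; add CellTiter-Fluor; incubate 30 min at 37 °C, 5% CO2; read fluorescence.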
A short description of test [2]: qHTS assay to identify small molecule antagonists of the thyroid receptor (TR) signaling pathway (AID 743065). Note: nearly all actives have a fitted effect of over 55% in size. Note: potency is the fitted concentration of half-maximal effect. The method, boiled down:
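GH3.TRE-Luc rat pituitary cells (two TREs driving luciferase) were dosed with compound, then stimulated with 1 nM T3 (final) for 23.5 h at 37 C. ONE-Glo luminescence was the read-out, with CellTiter-Fluor fluorescence as the cytotoxicity counter-screen.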

Test [3] has as its system thyroid hormone receptor (rat, GH3 cells). The test is described as follows: qHTS assay to identify small molecule agonists of the thyroid receptor (TR) signaling pathway (AID 743066; calls by dose curve; note: potency is the fitted concentration of half-maximal effect). For orientation: qHTS replaces the single test concentration by a dilution series.
Test [4] addresses Estrogen receptor (Homo sapiens) (UniProt P03372). The test is described as follows: qHTS assay to identify small molecule antagonists of the estrogen receptor alpha (ER-alpha) signaling pathway (AID 743069; active = well fitted curve in the direction sought with a large enough effect in the signal ratio in the repeat runs, not every such curve was filed as active; inconclusive = weak or mixed curves, or effect the other way; inactive = no such curve, though single readings can be large or run the other way; the % refers to the signal ratio). The procedure, abridged:
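In this cell-based reporter format, GripTite HEK293 cells harbouring ER-alpha-UAS-bla were grown overnight with 2% charcoal-stripped FBS, dosed with DMSO-dissolved compounds, then challenged with 17beta-estradiol. After 18 hr at 37C, beta-lactamase activity was detected by FRET fluorescence.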

Test [5] is described as follows: qHTS assay to identify small molecule antagonists of the estrogen receptor alpha (ER-alpha) signaling pathway - cell viability counter screen (AID 743074; calls by dose curve; note: nearly all actives have a fitted effect of over 45% in size; note: potency is the fitted concentration of half-maximal effect).
Test [6] deals with Estrogen receptor (Homo sapiens) (UniProt P03372). The test is described as follows: qHTS assay to identify small molecule agonists of the estrogen receptor alpha (ER-alpha) signaling pathway (AID 743075; calls by dose curve; note: potency is the fitted concentration of half-maximal effect).
Chain of Estrogen receptor (Homo sapiens) (P03372 whole entry, looked up): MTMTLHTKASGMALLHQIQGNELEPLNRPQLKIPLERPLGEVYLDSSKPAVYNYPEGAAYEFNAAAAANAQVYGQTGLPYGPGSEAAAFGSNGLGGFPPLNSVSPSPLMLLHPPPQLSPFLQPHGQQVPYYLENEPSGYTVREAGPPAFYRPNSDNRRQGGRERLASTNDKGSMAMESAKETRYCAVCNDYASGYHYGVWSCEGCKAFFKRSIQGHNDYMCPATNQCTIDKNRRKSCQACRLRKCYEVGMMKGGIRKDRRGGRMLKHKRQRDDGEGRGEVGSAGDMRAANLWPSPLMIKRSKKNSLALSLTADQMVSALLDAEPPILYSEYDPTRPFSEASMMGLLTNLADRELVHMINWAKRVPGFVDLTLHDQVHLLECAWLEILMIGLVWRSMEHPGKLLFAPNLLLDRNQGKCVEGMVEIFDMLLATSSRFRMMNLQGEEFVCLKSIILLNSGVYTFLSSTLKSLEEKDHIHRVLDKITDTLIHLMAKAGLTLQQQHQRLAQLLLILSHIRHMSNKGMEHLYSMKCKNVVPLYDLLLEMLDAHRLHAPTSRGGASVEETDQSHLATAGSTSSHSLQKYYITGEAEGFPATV
Test [7] in a line: qHTS assay to identify small molecule antagonists of the estrogen receptor alpha (ER-alpha) signaling pathway using the BG1 cell line (AID 743080; calls by dose curve;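 note: BG1 cells stimulated with 17beta-estradiol alongside compound; nearly all actives have a fitted effect of over 25% in size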; note: potency is the fitted concentration of half-maximal effect). The method, boiled down:
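After 5 days in phenol-red-free 10% charcoal-stripped FBS medium, BG1-Luc-4E2 cells were seeded, left 24 h at 37 C, co-treated with compounds and 17beta-estradiol for 21.5 h, then assayed for viability and luciferase.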

Test [8] is described as follows: qHTS assay to identify small molecule antagonists of the estrogen receptor alpha (ER-alpha) signaling pathway using the BG1 cell line - cell viability counter screen (AID 743081).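 Note: compound given together with 17beta-estradiol as the ER stimulus; series mostly up to about 70 µM; nearly all actives have a fitted effect of over 45% in size.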
The target of another test is Aromatase (Homo sapiens) (UniProt P11511). The experiment in a line: qHTS assay to identify aromatase inhibitors (AID 743083). Note: nearly all actives have a fitted effect of over 55% in size. Note: potency is the fitted concentration of half-maximal effect.
Chain of Aromatase (Homo sapiens) (P11511 whole entry, looked up): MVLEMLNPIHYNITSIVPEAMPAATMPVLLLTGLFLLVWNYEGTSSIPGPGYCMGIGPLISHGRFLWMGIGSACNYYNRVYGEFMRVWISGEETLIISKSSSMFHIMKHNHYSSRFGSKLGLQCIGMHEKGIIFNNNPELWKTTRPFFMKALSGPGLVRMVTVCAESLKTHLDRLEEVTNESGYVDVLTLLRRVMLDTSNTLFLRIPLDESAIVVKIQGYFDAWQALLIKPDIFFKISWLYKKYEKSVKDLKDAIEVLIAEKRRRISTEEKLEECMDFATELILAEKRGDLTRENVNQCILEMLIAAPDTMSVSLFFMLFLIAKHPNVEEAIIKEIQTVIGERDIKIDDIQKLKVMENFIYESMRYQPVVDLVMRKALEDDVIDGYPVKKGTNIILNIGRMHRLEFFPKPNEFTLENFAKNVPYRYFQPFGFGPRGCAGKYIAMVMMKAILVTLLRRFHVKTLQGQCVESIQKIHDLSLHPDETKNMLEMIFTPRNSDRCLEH
Test [9] deals with Estrogen receptor (Homo sapiens) (UniProt P03372). The experiment in a line: qHTS assay to identify small molecule agonists of the estrogen receptor alpha (ER-alpha) signaling pathway using the BG1 cell line (AID 743079). Note: nearly all actives have a fitted effect of over 20% in size. Note: potency is the fitted concentration of half-maximal effect.

Several values for one entry are separate records, joined by “and”; a condition that tells them apart may be missing. Identical values can stand only once. Where a structure was tested more than once in an assay, its records may differ in their call. Activity calls are given as the source filed them. Unless noted, calls come from the whole dose curve; as a rule, active = well fitted curve in the direction sought with a large enough effect in the repeat runs; inconclusive = weak or mixed curves; inactive = no such curve, though single readings can be large; an effect the other way counts as inactive or inconclusive.

For `CCOP(=S)(OCC)SCSc1cc(Cl)ccc1Cl`, the Potency entry in [1], in test [2], in [3], in [4], in [5] and in test [6] was “inactive” throughout. Moreover, the Potency result (in test [7]; in [8]; with Aromatase (Homo sapiens)) was “inactive” each time.
For the compound `C1CS1`, the Potency entry in test [1], in test [2], in [3], in test [5], in test [6] and in [9] was “inactive” throughout. Also, the Potency result (in [7]; in [8]; with Aromatase (Homo sapiens)) was “inactive” throughout.
Take `Oc1cccc(Cl)c1`: the Potency result in test [1], in test [2], in [3], in [5], in test [6] and in test [9] was “inactive” in each case. Besides, the Potency result (in test [7]; in test [8]; in the test with Aromatase (Homo sapiens)) was “inactive” throughout.
In the case of `CC(C)CCON=O`, the Potency result (in test [1]; in test [2]; in [3]; in test [5]; in test [8]; with Aromatase (Homo sapiens)) was “inactive” throughout.
Turning to `COP(=O)(OC)OC(Br)C(Cl)(Cl)Br` (stereo unspecified), the Potency was 54.5 µM (active) and 61.1 µM (active) in test [1]; 54.5 µM (active) and 48.6 µM (active) in [2]; 61.7 µM [inconclusive] (active) and inactive in test [6]; 61.2 µM (active) and 61.1 µM (active) with Aromatase (Homo sapiens). The Potency result in test [3], in [5], in [9] and in test [8] was “inactive” throughout.
With `C[N+](C)(C)CCOC(=O)C(O)(c1ccccc1)c1ccccc1`, the Potency entry (in test [1]; in test [2]; in test [3]; in test [5]; in [8]; with Aromatase (Homo sapiens)) was “inactive” in each case.
For `C#C[C@]1(O)CC[C@H]2[C@@H]3CCC4=CC(=O)CCC4=C3C=C[C@@]21CC`, the Potency entry (in test [1]; in [3]; in test [5]; in test [8]; with Aromatase (Homo sapiens)) was “inactive” each time. For the same compound, the Potency was 23.7 µM (active) in test [2], 213 nM [inconclusive] (active) in test [6], 0.0422 µM (active) in test [9] and 23.7 µM (active) in test [7].
With `CCCCOC(=O)CCC(=O)OCCCC`, the Potency result (in test [1]; in test [2]; in test [3]; in [5]; in [8]; in the test with Aromatase (Homo sapiens)) was “inactive” throughout.
On to `Clc1ccccc1`, for which the Potency entry in [1], in [2], in [3], in test [5], in test [6] and in test [9] was “inactive” throughout. Further, the Potency result (in [7]; in test [8]; with Aromatase (Homo sapiens)) was “inactive” in each case.
Turning to `N#CC1(N=NC2(C#N)CCCCC2)CCCCC1`, the Potency entry (in test [1]; in [2]; in test [3]; in [5]; in test [8]; with Aromatase (Homo sapiens)) was “inactive” in each case.
In the case of `O=C(CCl)CCl`, the Potency is 25.2 µM (active) and 15.4 µM (active) in [1]; 25.2 µM (active) and 8.63 µM (active) in [2]; 50.7 µM [activator] (active) and 1.1 µM [inconclusive] (active) in test [6]; 44.9 µM (active) and 8.63 µM (active) with Aromatase (Homo sapiens). For the same compound, the Potency entry in test [3], in test [5], in test [9] and in [8] was “inactive” throughout.
For `C=CC(=O)NC(C)(C)CC(C)=O`, the Potency entry in test [1], in test [2], in [3], in [5], in [6] and in test [9] was “inactive” each time. For the same compound, the Potency entry (in test [7]; in test [8]; in the test with Aromatase (Homo sapiens)) was “inactive” throughout.
Turning to `CC[N+]1(C)CCCC(OC(=O)C(O)(c2ccccc2)c2ccccc2)C1` (stereo unspecified), the Potency entry (in test [1]; in test [2]; in test [3]; in [5]; in test [8]; with Aromatase (Homo sapiens)) was “inactive” in each case.
For `CCc1cnc(C2=NC(C)(C(C)C)C(=O)N2)c(C(=O)O)c1` (stereo unspecified), the Potency result (in test [1]; in test [2]; in [3]; in [5]; in test [8]; with Aromatase (Homo sapiens)) was “inactive” throughout.
As for `CCCCCCCCP(=O)(O)O`, the Potency result (in test [1]; in test [2]; in [3]; in [5]; in [8]; with Aromatase (Homo sapiens)) was “inactive” throughout.
As to `Cc1ccc(N)c(C)c1`, the Potency result (in test [1]; in test [2]; in [3]; in [5]; in test [8]; with Aromatase (Homo sapiens)) was “inactive” in each case.
Turning to `CCCCCCCCCCCC[N+](C)(C)CCOc1ccccc1`, the Potency in test [1] was 13.3 µM (active) and 9.69 µM (active); in [2], 10.6 µM (active) and 9.69 µM (active); in test [5], 19 µM (active) and 17.4 µM (active); with Aromatase (Homo sapiens) it was 21.1 µM (active) and 19.3 µM (active). For the same compound, the Potency result in [3], in test [6], in test [7] and in [8] was “inactive” each time.
Regarding `CN(C)c1ccc(N=O)cc1`, the Potency is 3.87 µM (active) and 9.69 µM (active) in test [1]; 5.46 µM (active) and 12.2 µM (active) in test [2]; 13.7 µM (active) in test [3]; 12.2 µM (active) in test [9]; 9.72 µM (active) and 21.7 µM (active) in the test with Aromatase (Homo sapiens). In addition, the Potency result in test [5] and in test [6] was “inactive” in each case.
For `OC[P+](CO)(CO)CO`, the Potency entry in test [1], in test [2], in [3], in test [5], in test [7] and in test [8] was “inactive” each time. Moreover, in the test with Aromatase (Homo sapiens), the Potency entry is “inactive”.
Regarding `C=CCc1ccccc1O`, the Potency result in test [1], in test [2], in [3], in [5], in [6] and in [9] was “inactive” each time. For the same compound, the Potency result (in test [7]; in test [8]; in the test with Aromatase (Homo sapiens)) was “inactive” each time.
Consider `O=C(Cc1ccccc1)OCCc1ccccc1`, for which the Potency result in test [1], in test [2], in [3], in [5], in test [6] and in test [9] was “inactive” each time. The Potency entry (in test [7]; in [8]; with Aromatase (Homo sapiens)) was “inactive” throughout.
Take `O=C(Cc1ccccc1)c1ccccc1`: the Potency result in test [1], in test [2], in [3], in test [5], in test [6] and in [8] was “inactive” throughout. Moreover, in the test with Aromatase (Homo sapiens), the Potency result is “inactive”.
As for `O=C(O)C(Cl)(Cl)Br`, the Potency entry (in [1]; in [2]; in [3]; in test [5]; in [8]; with Aromatase (Homo sapiens)) was “inactive” each time.
On to `CCC1CCC(=O)O1` (stereo unspecified), for which the Potency entry in [1], in test [2], in [3], in test [5] and in test [8] was “inactive” throughout.
For `NP(N)(=O)NC(=O)c1ccc(F)cc1`, the Potency entry in [1], in [2], in test [3], in [5], in test [6] and in [7] was “inactive” throughout. The Potency entry (in test [8]; in the test with Aromatase (Homo sapiens)) was “inactive” each time.
In the case of `O=C(O)C(F)(F)C(F)(F)C(F)(F)C(F)(F)C(F)(F)F`, the Potency result in [1], in test [2], in test [3], in test [5], in test [6] and in test [9] was “inactive” each time. The Potency result (in [7]; in [8]; in the test with Aromatase (Homo sapiens)) was “inactive” throughout.
For the compound `ClCc1ccccc1Cl`, the Potency result (in [1]; in [2]; in test [3]; in [5]; in test [8]; in the test with Aromatase (Homo sapiens)) was “inactive” each time.
Take `C=CCOC(=O)C(C)(C)OC(=O)c1cc(-n2c(=O)cc(C(F)(F)F)n(C)c2=O)ccc1Cl`: the Potency entry in test [1], in [2], in [3], in test [5], in [6] and in test [9] was “inactive” in each case. The Potency result (in test [8]; with Aromatase (Homo sapiens)) was “inactive” each time. Moreover, in test [7], the Potency was 26.8 µM (active).
With `CC(C)(C)OOC(C)(C)CCC(C)(C)OOC(C)(C)C`, the Potency result in test [1], in test [2], in test [3], in test [5] and in test [8] was “inactive” in each case.
As to `Cc1cccc(C)c1NC1=NCCCS1`, the Potency result in test [1], in [2], in test [3], in test [5], in [6] and in test [9] was “inactive” each time. The Potency entry (in test [7]; with Aromatase (Homo sapiens)) was “inactive” in each case.
Take `Nc1ccccc1C(=O)OCCc1ccccc1`: the Potency entry in test [1], in [2], in [3], in [5] and in test [8] was “inactive” in each case.
